Several values for one entry are separate records, joined by “and”; a condition that tells them apart may be missing. Equal values may be shown once. Inconclusive results are not listed. Some compounds were tested as several samples or in several runs, with calls that do not always agree. Activity calls are given as the source filed them. The calls were made as follows: active = hit-call score of the fitted dose curve at least 0.9, where 1 is the maximum; inconclusive = response in the unintended direction; inactive = score below 0.9.
The molecules below were run against human AMP-activated Protein Kinase, alpha 1 (AMPKa1), PRKAA1 (gene 5562) (UniProt Q13131) (assay: NVS_ENZ_hAMPKa1: NovaScreen (NVS) Enzymatic Assay for human AMP-activated Protein Kinase, alpha 1 (AMPKa1) (AID 2283130)).
human AMP-activated Protein Kinase, alpha 1 (AMPKa1), PRKAA1 (gene 5562), sequence (Q13131 whole entry, looked up): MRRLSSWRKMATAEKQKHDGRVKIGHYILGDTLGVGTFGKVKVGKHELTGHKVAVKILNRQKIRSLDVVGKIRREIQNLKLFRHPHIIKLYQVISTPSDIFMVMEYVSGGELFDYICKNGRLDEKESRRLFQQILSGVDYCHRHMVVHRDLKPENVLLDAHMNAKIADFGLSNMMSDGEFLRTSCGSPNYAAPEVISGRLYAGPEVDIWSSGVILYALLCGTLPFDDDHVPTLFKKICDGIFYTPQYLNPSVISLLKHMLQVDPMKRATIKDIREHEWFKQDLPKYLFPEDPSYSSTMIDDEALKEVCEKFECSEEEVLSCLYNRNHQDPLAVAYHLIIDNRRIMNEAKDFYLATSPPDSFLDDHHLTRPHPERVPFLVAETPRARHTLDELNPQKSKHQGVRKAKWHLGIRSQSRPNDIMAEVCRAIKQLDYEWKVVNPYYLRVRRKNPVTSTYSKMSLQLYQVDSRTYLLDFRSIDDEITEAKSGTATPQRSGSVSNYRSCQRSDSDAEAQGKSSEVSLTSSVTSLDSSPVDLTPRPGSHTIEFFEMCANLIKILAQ
Description: NVS_ENZ_hAMPKa1 is a biochemical, single-readout assay that uses extracted gene-proteins in a cell-free assay. Measurements were taken 1 hour after chemical dosing in a 384-well plate.NVS_ENZ_hAMPKa1 is one of one assay component(s) measured or calculated from the NVS_ENZ_hAMPKa1 assay. It is designed to make measurements of enzyme activity, a form of enzyme reporter, as detected with fluorescence intensity signals by Fluorescence and electrophoretic mobility shift technology.Data from the assay component NVS_ENZ_hAMPKa1 was analyzed into 1 assay endpoint. This assay endpoint, NVS_ENZ_hAMPKa1, was analyzed in the positive analysis fitting direction relative to DMSO as the negative control and baseline of activity. Using a type of enzyme reporter, loss-of-signal activity can be used to understand changes in the enzymatic activity as they relate to the gene PRKAA1. Furthermore, this assay endpoint can be referred to as a primary readout, because this assay has produced multiple assay endpoints where this one serves a enzymatic activity function. To generalize the intended target to other relatable targets, this assay endpoint is annotated to the kinase intended target family, where the subfamily is serine/threonine kinase.
Binding assays used specific radioligands (tritiated, iodinated) with non-radioactive competitive displacement ligands in agonist or antagonist protocols (as indicated) and various reference compounds and inhibitors to titrate specific binding to receptors and transporters. Most enzyme assays (CYPs, kinases, phosphatases, proteases, HDACs) used recombinant protein and specific substrates (fluorescence mostly, some colorimetric and radioactive) and inhibitors, followed by a biochemical separation of substrate and product. All assays for the biochemical HTS were initially run in duplicate at a single concentration (10 uM for CYP450 assays and 25 uM for all others). Assay-chemical combinations meeting a pre-defined threshold (e.g., 30% inhibition and other criteria defined below) were then run in singleton concentration-response format with maximum concentration of 20 uM for CYPs and 50 uM for all others. Each assay was run with positive and negative controls, and concurrent controls on every plate. The follow-up (secondary) screen tested active chemical-pairs in concentration series, as well as a few additional assays not tested in the primary screen, some selected negative inactives, and several cases re-run in the concentration series for confirmatory purposes.
For `CCCCCCCCCCCCc1ccccc1S(=O)(=O)O`, the AC50 was 11.3 µM (active).
For `CNS(=O)(=O)c1cc(C(=O)N2CCC(CCN3C4CCC3CC(n3c(C)nc5ccccc53)C4)(c3cccc(F)c3)CC2)c(Cl)cc1F` (stereo not given), the AC50 was 36 µM (active).
In the case of `Oc1ccc(C(c2ccc(O)cc2)C(Cl)(Cl)Cl)cc1`, the AC50 was 19.6 µM (active).
`O=C(Oc1ccccc1)c1cccc(C(=O)Oc2ccccc2)c1` was tested, and the outcome was “inactive”.
For `CC(C)(C)c1ccccc1`, the outcome was “inactive”.
In the case of `O=C(O)CCCCC(=O)O`, the outcome was “inactive”.
For `CC(C)CC(C)(O)C#CC(C)(O)CC(C)C` (stereo not given), the outcome was “inactive”.
With `CCN(CC)C(=S)SSC(=S)N(CC)CC` the outcome was “inactive”.
`COc1ccc(OC(F)(F)F)cc1CN[C@H]1CCCN[C@H]1c1ccccc1` was tested, and the outcome was “inactive”.
In the case of `S=C(S)NCCNC(=S)S.[Mn+2].[S-]C([S-])=NCCN=C([S-])[S-].[Zn+2]`, the AC50 was 1.87 µM (active) and 1.32 µM (active) and 2.26 µM (active).
In the case of `CCN(CC)C(=O)c1cc(S(=O)(=O)Cc2ccccc2)c(N2CCC(c3ccccc3)CC2)cc1N(CC)CCN(C)C`, the AC50 was 34.9 µM (active).
`O=C(O)c1cccc(Oc2ccccc2)c1` was tested, and the outcome was “inactive”.
With `O=C(c1ccc(OCCN2CCCCC2)cc1)c1c(-c2ccc(O)cc2)sc2cc(O)ccc12` the AC50 was 18.9 µM (active).
In the case of `CC(C)CCCCCCc1ccc(O)cc1`, the outcome was “inactive”.
In the case of `O=C(NO)C1(NS(=O)(=O)c2ccc(Oc3ccc(F)cc3)cc2)CCOCC1`, the outcome was “inactive”.
For `CN1C(=O)N(c2ccccc2Br)Cc2cnc(Nc3ccc4c(c3)OCC(CO)O4)nc21` (stereo not given), the outcome was “inactive”.
For `CCCCCCCC(=O)O`, the outcome was “inactive”.
For `c1ccc(C[n+]2cccc3ccccc32)cc1`, the outcome was “inactive”.
`CCc1c(C(=O)NN2CCCCC2)nn(-c2ccc(Cl)cc2Cl)c1-c1ccc(Br)cc1` was tested, and the outcome was “inactive”.
`Cc1ccc(N)cc1O` was tested, and the outcome was “inactive”.
In the case of `O=[N+]([O-])c1ccc(Cl)cc1`, the outcome was “inactive”.
In the case of `COCC(C)OCC(C)O` (stereo not given), the outcome was “inactive”.
`CN(C)C(=O)NC1(c2ccccc2)CCN(CC[C@@]2(c3ccc(F)c(F)c3)CN(C(=O)c3ccccc3)CCO2)CC1` was tested, and the outcome was “inactive”.
For `COc1cc(C(=O)NC2CCN(C)CC2)ccc1Nc1ncc2c(n1)N(C1CCCC1)CC(F)(F)C(=O)N2C`, the outcome was “inactive”.
`Cc1ncc([C@@H](CCCCCCc2ccc3c(n2)NCCC3)CC(=O)O)cn1` was tested, and the outcome was “inactive”.
With `O=C1O[C@H]([C@@H](O)CO)C(O)=C1O` the outcome was “inactive”.
With `N[C@@H](Cc1cc(I)c(Oc2ccc(O)c(I)c2)c(I)c1)C(=O)O` the outcome was “inactive”.
With `O=C(O)C1(C(=O)Nc2ccc(Cl)cc2Cl)CC1` the AC50 was 7.12 µM (active).
For `O=C(OCCCCCOC(=O)c1ccccc1)c1ccccc1`, the outcome was “inactive”.
For `CC1(C)NC(=O)NC1=O`, the outcome was “inactive”.
With `O=C1c2ccccc2C(=O)N1CCc1noc(-c2ccc(CN3CCCCCC3)s2)n1` the outcome was “inactive”.
For `CN(C)c1ccc(N=NS(=O)(=O)O)cc1`, the outcome was “inactive”.
With `CC/C(=C(\c1ccccc1)c1ccc(OCCN(C)C)cc1)c1ccccc1` the outcome was “inactive” and the AC50 was 25.4 µM (active).
For `O=C(OCCOCCOC(=O)c1ccccc1)c1ccccc1`, the outcome was “inactive”.
`C[Si]1(C)O[Si](C)(C)O[Si](C)(C)O[Si](C)(C)O1` was tested, and the outcome was “inactive”.
`CCN(CC)CCOc1ccc(C(=C(Cl)c2ccccc2)c2ccccc2)cc1` was tested, and the AC50 was 26.5 µM (active).
In the case of `O=C(O)Cc1cc(I)c(Oc2ccc(O)c(I)c2)c(I)c1`, the outcome was “inactive”.
`COc1cc(-c2nc(NC(=O)c3cc4cc(C)cc(C)c4n3CC(=O)O)sc2CCC2CCCCC2)c(OC)cc1Cl` was tested, and the AC50 was 8.19 µM (active).
For `CC1=C(/C=C/C(C)=C/C=C/C(C)=C/CO)C(C)(C)CCC1`, the outcome was “inactive”.

From PubChem BioAssay (EPA / NIEHS)
